The structures appear in SMILES notation. The whole screen tested about 1,200 compounds, of which about 30 (2%) were called active. About 23% were inconclusive and are not listed. Calls follow the shape of the dose curve; as a rule, active = well fitted inhibition curve with a large enough effect; inconclusive = small, poorly fitted or top-dose-only effect; inactive = flat fitted curve, though single readings scatter. Shown is part of a subset that was picked to be rich in actives. Entries that show only a call come without a potency.
Potency is read from the fitted curve at half-maximal effect.

Chain of Single-stranded DNA cytosine deaminase (Homo sapiens) (Q9GZX7 whole entry, looked up): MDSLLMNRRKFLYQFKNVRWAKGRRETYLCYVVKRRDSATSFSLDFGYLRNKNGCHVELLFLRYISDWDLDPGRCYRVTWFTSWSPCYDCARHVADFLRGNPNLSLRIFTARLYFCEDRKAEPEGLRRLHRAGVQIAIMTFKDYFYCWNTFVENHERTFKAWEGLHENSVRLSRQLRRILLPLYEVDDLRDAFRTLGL

In the assay the target is Single-stranded DNA cytosine deaminase (Homo sapiens) (UniProt Q9GZX7). Put plainly: Confirmatory qHTS assay for inhibitors of Activation Induced Cytidine Deaminase (AID): AID signals. Conditions: recombinant AID, FRET deamination/UDG coupled fluorescence, 4 h; series mostly up to 115 µM. An excerpt:
Assay Provider (PI) Patricia Gearhart Ph.D. National Institute on Aging National Institute of Health (NIH), Bethesda, MD Assay Provider (PI) Rahul Kohli Ph.D. Perelman School of Medicine University of Pennsylvania, Philadelphia, PA Activation-Induced Deaminase (AID) is a cytosine deaminase which converts cytosine into uracil within stretches of ssDNA. The presence of uracil in DNA initiates a cascade of mutagenic DNA repair to introduce point mutations and DNA double strand breaks. Specific targeting of AID to the immunoglobulin heavy chain loci (Igh) promotes mutagenesis in the antibody variable region for somatic hypermutation (SHM) or switch regions leading to class switch recombination (CSR). However, AID also plays a role in accumulating unnecessary mutations across the genome. Mis-targeting of AID results in the initiation of tumor development and leads to greater drug resistance among cancer cells when continually expressed. To identify an AID inhibitor, a small molecule library will be screened in collaboration with NCATS core facility at NIH. To confirm biological function, inhibitors will be examined in an in vitro murine B-cell activation assay and subsequent secondary validation screens. Top molecules will be further screened to identify inhibitory efficacy against a wild type primary splenocytes assay. Using these approaches, we hope to identify a small molecule with great efficacy and low toxicity for use as a molecular probe to further characterize AID's intricacies, or even as a therapeutic. A FRET based analysis of cytosine deamination, was developed to identify potential inhibitors of AID catalytic activity. This screen has two signal output, Read 1 evaluates the AID inhibition response. The second readout (Read 2) evaluates UDG response and is uses as a counterscreen to exclude false positive inhibitors. Inhibition in AID and inactivity in the UDG signal is the desired outcome for this assay.
PROTOCOL TABLE SEQUENCE No. (e.g., 1, 2, 3, etc.); […] (e.g., Cells, Incubation, Reagent, etc.); VALUE; DESCRIPTION 1a; Reagent; 3 uL; [4/3x] 1 uM AID/2.67 U/mL UDG 1b; Reagent; 3 uL; 2 U/mL UDG 1c; Reagent; 3 uL; 1 uM AID 2a; Compound; 46 nL; Follow-up plates (0.64 uM - 10 mM) 2b; Control; 46 nL; ATA (16.4 nM - 10 mM) 3; Time; 10 min; incubation at room temperature 4; Reagents; 1 uL; [4x] 250 nM DJC20 / 250 nM DJC23 [Substrate] 5; Time; 4 hr; incubation at room temperature 6; Reagent; 4 uL; [2x] 250 mM NaOH 7; Time; 15 sec; centrifuge at 1000 rpm 8; Time; 30 min; incubation at room temperature 9a; Detection; fluorescence (Read 1: AID); EnVision (PerkinElmer) plate reader, 540 excitation and 590 emission filters 9b; Detection; fluorescence (Read 2: UDG); EnVision (PerkinElmer) plate reader, 560 excitation and 665 emission filters NOTES (numbers refer to sequence above) 1a; Reagents were dispensed in a medium-binding black solid-bottom Greiner plates (789176F) using a BioRptr liquid dispenser. Dispense 3 uL of [4/3x] 1 uM AID (provided by Kohli lab) and [4/3x] 2 U/mL UDG (NEB M0280L) into columns 1, 2, 5 to 48. 1b; Dispense 3 uL of [4/3x] 2 U/mL UDG into column 3. 1c; Dispense 3 uL of [4/3x] 1 uM AID into column 4. 2a; Compound ([…] [uM]: 0.64; 3.2; 16; 80; 400; 2,000; 10,000; 20,000) double pin-transferred (Dip Factor = 2) using the Kalypsys (Wako USA) pintool equipped with a 1536 pinhead for a final concentration range of 7.32 nM - 114 uM. 2b; 10 mM Aurintricarboxylic Acid (Sigma A1895) (ATA, 8-point, n = 2, 1:2.5 dilution in column 2) double pin-transferred (Dip Factor = 2) using the Kalypsys (Wako USA) pintool equipped with a 1536 pinhead for a [final] range of 186 nM - 114 uM. 3; Room temperature incubation. 4; Dispense 1 uL of substrate mixture from the Kohli lab [4x] […] DJC20 and [4x] 250 nM DJC23 into columns 1 to 48 . 5; Room temperature incubation. 6; Dispense 4 uL of […] [2x] 250 mM NaOH into columns 1 to 48. 7; Centrifugation step to remove bubbles. […]
With `Cc1cc(Nc2cccc(F)c2)n2nc(-c3ccco3)nc2n1`, the Potency entry is “inactive”.
Under `Cc1ccc2c(c1)c(=O)c(C(=O)c1ccccc1)cn2Cc1ccccc1F` stands “inactive”.
The same measure for `COc1ccc(C(=O)c2sc3nc4c(c(C(F)(F)F)c3c2N)CN(C(C)=O)CC4)cc1OC`: “inactive”.
Under `COc1ccc(CCN2CCC(CNC(=O)c3cnn(-c4ccccc4)c3C3CCN(C(=O)OC(C)(C)C)CC3)CC2)cc1` stands “inactive”.
Regarding `COc1ccc(S(=O)(=O)N(CC(=O)NC(C)c2ccccc2)c2ccc(C)cc2)cc1OC` (stereo not given), the Potency result is “inactive”.
The same measure for `CCCCCCCCc1ccc(-c2ccc(C(=O)O)cc2)cc1`: 35.5 µM (active); for `COc1ccc(NC(=O)CSc2nc3nc(C)c(Cc4ccccc4)c(C)n3n2)cc1OC`: “inactive”.
Under `COc1ccc(NCc2nc3ccccc3n2CCOc2ccccc2C)cc1` stands “inactive”; under `CC(C)(C)OC(=O)N1CCC(c2c(C(=O)NCCN3CCC(Cc4ccccc4)CC3)cnn2-c2ccccc2)CC1`, “inactive”.
Under `Cn1c(SCc2ccc(F)cc2)nc2ccc(C(=O)NCc3ccc(F)cc3)cc21` stands “inactive”; under `CCc1ccc(CNC(=O)c2cnc3sc(N(CC)CC)nn3c2=O)cc1`, “inactive”; under `Cc1ccc(CN(Cc2ccco2)C(=O)c2ccccc2Br)o1`, “inactive”.
On to `CCOC(=O)C1=C(CN2CCN(c3cc(C)ccc3C)CC2)NC(=O)NC1c1ccccc1` (stereo not given), for which the Potency result is “inactive”.
The same measure for `Cc1cccc(C)c1NC(=O)CS(=O)(=O)c1nc(-c2ccc(Cl)cc2)cn1-c1ccccc1`: “inactive”; for `COc1ccccc1C(=O)NCCn1cc(SCc2ccccc2Cl)c2ccccc21`: “inactive”; for `CC1=Nc2cc(C(=O)N3CCC(C)CC3)ccc2Sc2ccc(Cl)cc21`: “inactive”.
The same measure for `COc1ccccc1CNC(=O)c1cnn2c(C)c(Cc3ccc(F)cc3)c(C)nc12`: “inactive”; for `COc1ccccc1C(=O)Nc1ccc(C(=O)OCc2cc(=O)n3nc(C)sc3n2)cc1`: “inactive”; for `CC(=O)Nc1ccc(S(=O)(=O)Nc2nc3n(n2)C(c2ccccc2)C=C(c2ccc(Cl)cc2)N3)cc1` (stereo not given): 39.8 µM (active).
In the case of `Cc1ccc(Cl)cc1N1CCN(CCCNC(=O)c2ccc3nc(N4CCCCC4)sc3c2)CC1`, the Potency result is “inactive”.
In the case of `CCN(CC)CCNC(=O)c1ccc2c(=O)n3nc(Nc4ccccc4)sc3nc2c1`, the Potency entry is “inactive”.
The same measure for `Cc1cccc(C)c1OCC(=O)N(Cc1ccco1)Cc1ccco1`: “inactive”; for `CN1CCN(c2nc3c(S(=O)(=O)c4ccc(Cl)cc4)nnn3c3ccsc23)CC1`: “inactive”.
With `Cc1ccc(C)c(Cn2nc(-c3cc(C)ccc3C)ccc2=O)c1`, the Potency entry is “inactive”.
The same measure for `Cc1ccc(Cl)cc1NC(=O)C(C)n1nc(-c2ccccc2)ccc1=O` (stereo not given): “inactive”.
Under `CCc1ccc(OCC(=O)N(Cc2ccc(Cl)cc2)C2CCS(=O)(=O)C2)cc1` (stereo not given) stands “inactive”.
As for `Cc1ccc(C)c(N2CCN(CCCNc3ncnc4onc(-c5ccc(Cl)cc5)c34)CC2)c1`, the Potency result was “inactive”.
Take `O=C(NCCc1ccccc1)c1sc2ncccc2c1-n1cccc1`: the Potency entry is “inactive”.
Under `CCN(CC)CCNC(=O)c1ccc2c(=O)n3nc(Nc4ccccc4OC)sc3nc2c1` stands “inactive”.
Under `Cc1cccc(N2CCN(C(=O)c3sc4nc5n(c(=O)c4c3C)CCC5)CC2C)c1` (stereo not given) stands “inactive”; under `Cc1cccc(N2CCN(C(=O)CS(=O)(=O)Cc3nc(-c4ccccc4C)oc3C)CC2C)c1` (stereo not given), “inactive”; under `Cn1nc(-c2ccc(C(=O)Nc3ccc(F)cc3)cc2)c2ccccc2c1=O`, “inactive”.
The same measure for `O=C(CSc1nc(-c2ccc(F)cc2)nc2c1Cc1ccccc1O2)Nc1cccc(C(=O)O)c1`: 31.6 µM (active); for `CCc1nnc2c(N3CCN(c4cccc(C)c4)C(C)C3)nc3ccccc3n12` (stereo not given): “inactive”; for `Cc1ccc(C)c(N(C)C(=O)C2CCN(c3ncnc4c3nc3n4CCCCC3)CC2)c1`: “inactive”.
`Cc1ccc(S(=O)(=O)N2CCCC2C(=O)Nc2ccc(Br)cc2)cc1` (stereo not given): the Potency result was “inactive”.
The same measure for `CCC1CCCCN1C(=O)CSc1nc2c([nH]c3ccccc32)c(=O)n1-c1cccc(OC)c1` (stereo not given): “inactive”; for `CN(C)CCNc1ncnc2c1cnn2-c1cccc(Cl)c1`: “inactive”; for `CCn1c(SCc2ccc(F)cc2Cl)nc(=O)c2c(C(=O)OC)cc(C3CC3)nc21`: “inactive”.
Turning to `Cc1nc2nc(SCC(=O)NCc3ccccc3)nn2c(C)c1Cc1ccccc1Cl`, the Potency entry is “inactive”.
As to `CN(c1ncnc2onc(-c3cccc(Cl)c3)c12)C1CCCCC1`, the Potency result is “inactive”.
Under `Cc1cc(OCCCSc2nc(-c3ccc(C(C)(C)C)cc3)nc3cc(=O)[nH]n23)ccc1Cl` stands 31.6 µM (active).
Under `CCc1nnc(SCc2cccc(F)c2)c2cc3sc(C)cc3n12` stands “inactive”; under `O=C(c1ccc(F)cc1)c1cn(Cc2ccccc2)c2cc3c(cc2c1=O)OCO3`, “inactive”.
The same measure for `O=C(CCCCCn1c(=O)[nH]c2ccccc2c1=O)NCc1ccc(Cl)cc1`: “inactive”.
